Data: PubChem BioAssay (EPA / NIEHS)
Inconclusive results are not listed. Activity calls are given as the source filed them. Rule for the calls, unless noted: active = hit-call score of the fitted dose curve at least 0.9, where 1 is the maximum; inconclusive = response in the unintended direction; inactive = score below 0.9.

What was measured:
[1] = IUF_NPC1_cytotoxicity_72hr: Cytotoxicity Assessment at 72 hours in the Leibniz Research Institute for Environmental Medicine (IUF) Neural Progenitor Cell Proliferation Assay (NPC1) (AID 2284332);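 note: rising LDH signal means more cytotoxicity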
Method in brief: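 Single human fetal cortex neural progenitor spheres (GW 16-19, 0.25-0.35 mm) in EGF/FGF proliferation medium were exposed to compound for 72 h at 37C without renewal. Medium LDH release was read as resorufin fluorescence and fitted as gain-of-signal.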

[2] = VALA_MIGHUV1_ScratchOnly_WoundArea: VALA Sciences human Umbilical Vein Endothelial Cell Migration (MIGHUV) Assay, Area of Scratch Wound Inhibited Recovery (AID 2284336)
Method in brief: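 HUVEC monolayers (9000 cells/well) were scratched after 24 h, dosed within 30 min (six concentrations, triplicate, 0.1% DMSO), allowed 24 h recovery, then fixed. Hoechst-stained nuclei in the wound imaged; cytochalasin D as reference.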

[3] = VALA_TUBHUV_Agonist_TubuleLength: VALA Sciences human Umbilical Vein Endothelial Tubule Formation (TUBHUV) Agonism Assay (AID 2284337)
Method in brief: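 HUVEC co-cultured with fibroblasts (1:3) 3 days in 10 ng/ml VEGF, then 3 days with compound plus VEGF; 0.1 % DMSO neutral control. Fixed, nuclear and CD31 stained; tubule length by fluorescence imaging.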

[4] = VALA_TUBIPS_Agonist_CellCount: Viability Assessment in the VALA Sciences human iPS-derived Endothelial Tubule Formation (TUBIPS) Agonism Assay (AID 2284338)
Protocol: (§1) VALA_TUBIPS_Agonist is a cell-based, multiplexed assay that uses human iPS-derived endothelial cells (iPSC). Measurements were taken 72 hours after chemical dosing in a 96-well plate.VALA_TUBIPS_Agonist_CellCount is the one of two assay components measured from the VALA_TUBIPS_Agonist assay. It is designed to make measurements of viability, a form of viability reporter, as detected with fluorescence intensity signals by HCS Fluorescent Imaging technology. Data from the assay component VALA_TUBIPS_Agonist_CellCount was analyzed at the endpoint, VALA_TUBIPS_Agonist_CellCount, in the positive analysis fitting direction relative to DMSO as the negative control and baseline of activity. Using a type of viability reporter, loss-of-signal activity can be used to understand viability. To generalize the intended target to other relatable targets, this assay endpoint is annotated to the cell cycle intended target family, where the subfamily is cell count.
(§2) This HUVEC-HDF assay was designed to detect chemical suppression of tubulogenesis, i.e. antagonism. To measure tubulogenesis antagonism, HUVEC cells were co-cultured with HDF cells at a 1:3 ratio for 3-days in 10 ng/ml VEGF (i.e., favorable conditions with growth factors), then changed to assay medium containing 10 ng/ml VEGF and ToxCast compounds for an additional 3-day period. […]

[5] = CCTE_Mundy_HCI_iCellGluta_NOG_NeuronCount: CCTE's Neurite Outgrowth Assay in iCellGluta cells for Neuron Count, Mundy Lab (AID 2284340);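 note: cells fixed about 48 h after compound addition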
Method in brief: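 Neuron count read by automated high-content imaging of Hoechst 33342 and betaIII-tubulin/Alexa Fluor-488 labelling in human iPSC glutamatergic neurons. Activity fitted relative to DMSO.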

[6] = TAMU_PeakParms_SingleDonor1434_Asystole: Texas A&M University (TAMU) 1.5-hr Human Induced Pluripotent Stem Cell (iPSC)-derived Cardiomyocytes Calcium (Ca+2) Flux Assay for Cardiotoxicity: Asystole (quiescence of beating) (AID 2284328)
Method in brief: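 Average Ca2+-flux peak frequency (beats/s) was recorded in single-donor iPSC-derived cardiomyocytes after 90 min exposure (0.2–100 uM final, 0.5% DMSO). Asystole POD set as EC95 against DMSO, no preprocessing.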

[7] = VALA_TUBIPS_Antagonist_CellCount: Viability Assessment in the VALA Sciences human iPS-derived Endothelial Tubule Formation (TUBIPS) Antagonism Assay (AID 2284335)
Protocol: as §1, with “96-well plate.VALA_TUBIPS_Antagonist_CellCount” for “96-well plate.VALA_TUBIPS_Agonist_CellCount”, “the VALA_TUBIPS_Antagonist” for “the VALA_TUBIPS_Agonist”, “component VALA_TUBIPS_Antagonist_CellCount” for “component VALA_TUBIPS_Agonist_CellCount”, “endpoint, VALA_TUBIPS_Antagonist_CellCount,” for “endpoint, VALA_TUBIPS_Agonist_CellCount,”
as §2

[8] = tested on: Brachyury (BRA) Protein Expression, Deisenroth Lab, TBXT (gene 6862); assay: CCTE_Deisenroth_DEVTOX-GLR_legacy_Bra: (Legacy) CCTE's DevTox GLR-Endo Assay Evaluation of Brachyury (BRA) Protein Expression, Deisenroth Lab (AID 2284329; active = hit-call score of the fitted dose curve at least 0.9, where 1 is the maximum; inactive = score below 0.9)
Method in brief: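 Human pluripotent RUES2-GLR line was exposed twice during 48 h differentiation to a 10-point series, 1 nM - 200 uM. Fraction of Bra-positive cells was scored by imaging against pluripotent baseline and fitted after 0.2% DMSO subtraction.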

[9] = CCTE_Deisenroth_DEVTOX-GLR_legacy_CellCount: (Legacy) Viability Assessment in CCTE's DevTox GLR-Endo Assay, Deisenroth Lab (AID 2284331; active = hit-call score of the fitted dose curve at least 0.9, where 1 is the maximum; inactive = score below 0.9); details: actives raise or lower the signal
Method in brief: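 Viability is taken from imaged nuclei counts in fixed RUES2-GLR cultures after 48 h of differentiation under two 24 h-spaced chemical exposures, 10 concentrations from 1 nM to 200 uM, gain or loss versus DMSO baseline.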

[10] = tested on: SRY-box transcription factor 17 (SOX17) Protein Expression, Deisenroth Lab, SOX17 (gene 64321); assay: CCTE_Deisenroth_DEVTOX-GLR_legacy_Sox17: (Legacy) CCTE's DevTox GLR-Endo Assay Evaluation of SRY-box transcription factor 17 (SOX17) Protein Expression, Deisenroth Lab (AID 2284341; active = hit-call score of the fitted dose curve at least 0.9, where 1 is the maximum; inactive = score below 0.9); details: actives raise or lower the signal
Method in brief: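 Endoderm-differentiation readout in RUES2-GLR human pluripotent cells at 48 h, concentrations spanning 1 nM - 200 uM. Sox17-positive cells divided by total cell count; gain or loss relative to DMSO solvent control, n=4 experimental replicates.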

N#Cc1nn(-c2c(Cl)cc(C(F)(F)F)cc2Cl)c(N)c1S(=O)C(F)(F)F (stereo not drawn)
outcome [1]: inactive
outcome [2]: inactive
outcome [3]: inactive
outcome [4]: inactive
outcome [5]: inactive

CCCCC(CC)COC(=O)c1ccccc1C(=O)OCC(CC)CCCC (stereo not drawn)
outcome [6]: inactive
outcome [1]: inactive
AC50 [5]: 18.8 µM (active)

Oc1ccccc1-c1ccccc1
outcome [6]: inactive

C=CCC1=C(C)[C@@H](OC(=O)[C@@H]2[C@@H](C=C(C)C)C2(C)C)CC1=O
outcome [5]: inactive

CN(C)C(=S)SSC(=S)N(C)C
AC50 [1]: 20.5 µM (active)
AC50 [5]: 0.0675 µM (active)

COP(=S)(OC)Oc1nc(Cl)c(Cl)cc1Cl
outcome [1]: inactive
AC50 [5]: 23.1 µM (active)

CC(C)(C)c1ccc(CSc2cnn(C(C)(C)C)c(=O)c2Cl)cc1
outcome [1]: inactive
outcome [7]: inactive
AC50 [3]: 7.59 µM (active)
AC50 [4]: 50 µM (active)
AC50 [5]: 6.79 µM (active)

COC(=O)N(OC)c1ccccc1COc1ccn(-c2ccc(Cl)cc2)n1
outcome [1]: inactive
AC50 [5]: 12.7 µM (active)

Cc1ccc(-c2c(Cl)nc(C#N)n2S(=O)(=O)N(C)C)cc1
outcome [1]: inactive
AC50 [5]: 50 µM (active)

CCCCNC(=O)n1c(NC(=O)OC)nc2ccccc21
outcome [5]: inactive

COP(N)(=O)SC (stereo not drawn)
outcome [1]: inactive
outcome [5]: inactive

CCCCOC(=O)c1ccccc1C(=O)OCCCC
outcome [1]: inactive
outcome [5]: inactive

CCCCNC(=O)OCC#CI
outcome [6]: inactive

CO/C=C(/C(=O)OC)c1ccccc1Oc1cc(Oc2ccccc2C#N)ncn1
outcome [1]: inactive
AC50 [5]: 66 µM (active)

CCOC(=O)CC(SP(=S)(OC)OC)C(=O)OCC (stereo not drawn)
outcome [1]: inactive
outcome [5]: inactive

CNC(=O)ON=CC(C)(C)SC
outcome [6]: inactive
outcome [1]: inactive

C=CCC1=C(C)C(OC(=O)C2C(C=C(C)C)C2(C)C)CC1=O (stereo not drawn)
outcome [5]: inactive

CCOc1cc(Oc2ccc(C(F)(F)F)cc2Cl)ccc1[N+](=O)[O-]
outcome [1]: inactive
AC50 [5]: 50 µM (active)

COC(=O)c1ccccc1C(=O)OC
outcome [8]: inactive
outcome [9]: inactive
outcome [10]: inactive

C=CC1(C)OC(=O)N(c2cc(Cl)cc(Cl)c2)C1=O (stereo not drawn)
outcome [1]: inactive
outcome [5]: inactive
